Shown are actives, neighbours in structure and some others; about 0.41% of the full set was active somewhere.
GAA inhib: alpha-glucosidase (human) inhibition; purified human GAA, 4-MU-alpha-glucoside fluorescence; Potency, µM (series often up to 76.9 µM), most hits filed as inhibitors; 200,000 compounds, 0.005% hits; AID 1466
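Fluorescence at Ex 365/Em 440 nm from 4-methylumbelliferone reported enzyme activity after 20 min at room temperature. Reactions used 4 nM enzyme and 400 uM substrate at pH 5.0; curves fitted with the Hill equation.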
GLA spleen mod: alpha-galactosidase A (human) modulation; P06280; human spleen homogenate, 4MU-alpha-Gal fluorescence, 40 min; Potency, µM (highest dose often 80 µM), usual class: inhibitors; 240,000 compounds, 0.008% hits; AID 2107
Target sequence (P06280 32-429 limits assumed): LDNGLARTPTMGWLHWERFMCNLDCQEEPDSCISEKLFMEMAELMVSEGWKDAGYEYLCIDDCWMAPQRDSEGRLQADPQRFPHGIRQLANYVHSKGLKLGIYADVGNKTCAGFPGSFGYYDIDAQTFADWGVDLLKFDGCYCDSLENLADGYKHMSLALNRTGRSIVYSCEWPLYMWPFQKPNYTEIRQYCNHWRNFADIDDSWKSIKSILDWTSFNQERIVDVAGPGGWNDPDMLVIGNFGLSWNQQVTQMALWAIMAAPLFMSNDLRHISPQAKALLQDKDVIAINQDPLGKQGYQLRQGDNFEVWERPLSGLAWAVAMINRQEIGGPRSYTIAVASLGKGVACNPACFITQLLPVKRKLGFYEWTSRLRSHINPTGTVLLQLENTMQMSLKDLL
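Fluorogenic readout (Ex 365/Em 440 nm) of 4-methylumbelliferone released from 1 mM 4-MU-alpha-galactoside by spleen homogenate, 40 min at 37C, pH 5.0. Data normalized to no-enzyme and enzyme controls; Hill-equation AC50 from compound titrations.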
N370S GC: N370S glucocerebrosidase modulation, Gaucher chaperone candidate. P04062. N370S GC spleen homogenate, 4MU-glucoside fluorescence. Potency, µM (series often up to 59.4 µM), usual class: inhibitors. 330,000 compounds, 0.092% hits
GAA glycogen mod: inhibitors or activators of human alpha-glucosidase glycogen cleavage; P10253; recombinant GAA, glycogen substrate, Amplex Red glucose oxidase fluorescence; Potency, µM (highest dose often 76.4 µM), most hits filed as inhibitors; 300,000 compounds, 0.38% hits; AID 2100;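 also: the screen sought inhibitors and activators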
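Recombinant human alpha-glucosidase (4 nM final) hydrolysed bovine liver glycogen (30 ug) for 40 min at 37 C in pH 5.0 citrate/phosphate with 0.01% Tween-20. Released glucose detected by glucose oxidase/Amplex Red, Ex 573/Em 610 nm. Compounds up to 77 uM; AC50 from Hill fits.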
GAA spleen mod: lysosomal alpha-glucosidase (human) modulation; P10253; human spleen homogenate, 4-MU-alpha-glucoside fluorescence; Potency, µM (doses to about 79.9 µM), actives largely listed as inhibitors; 240,000 compounds, 0.006% hits; AID 2112
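AC50 values come from Hill-equation fits of concentration-response data, normalized to no-enzyme and full-activity controls. Enzyme source: 1 ug human spleen homogenate; 1 mM fluorogenic 4-MU glucoside, pH 5.0 citrate buffer, 37 C, 40 min.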
GLA inh pH 4.5: alpha-galactosidase A (human) inhibition, pH 4.5. purified enzyme, 4-MU-alpha-Gal fluorescence, pH 4.5. activity change, negative = inhibition, % at 105 µM. 230,000 tested, under 10 active. AID 1467
Each line names hits and unclear results; the compound was inactive in the other large screens. Calls follow the shape of the dose curve; as a rule, active = well fitted curve in the direction sought with a large enough effect; inconclusive = small, poorly fitted or top-dose-only effect, or another doubt; inactive = no such curve, though single readings can be large; an effect the other way counts as inactive or inconclusive.

CCc1cccc(C)c1Nc1c(-c2ccc(N(C)C)cc2)nc2cnccn12	GAA glycogen mod 10µM (no result: GAA inhib, GLA spleen mod, N370S GC, GAA spleen mod, GLA inh pH 4.5)
COc1cc(C(=O)NNc2nc3cc4c(cc3s2)OCO4)cc(OC)c1OC	GAA glycogen mod 25µM
COCCCNC(=S)Nc1ccc(N2CCCCC2)cc1	GAA glycogen mod 14µM
CCOc1cc2c3c(c1)C1(OCCO1)C(=O)N3C(C)(C)CC2C (stereo unspecified)	none
N=C1C=CC(=C(c2ccc(N)cc2)c2ccc(N)cc2)C=C1	N370S GC 3.5µM (no result: GAA inhib, GAA glycogen mod, GLA inh pH 4.5)
COc1ccc2[nH]c(C(=O)O)c(NS(=O)(=O)c3ccc(Cl)s3)c2c1	GAA glycogen mod 9.9µM
CCCCNC(=O)NS(=O)(=O)c1ccc(CO)cc1	none (no result: GAA inhib, GAA glycogen mod, GLA inh pH 4.5)
O=C(N/N=C/c1ccncc1)c1cccc(N/N=C/c2ccncc2)c1	none
CC#CCN1c2ccccc2[C@]23C[C@@H](C(=O)OC)N(S(=O)(=O)c4ccc(C(F)(F)F)cc4)C2=NC(C(=O)OC)=C(C(=O)OC)[C@H]13	none (no result: GAA inhib, GAA glycogen mod)
CC12CCC=CC1C(c1ccc(F)c(Br)c1)N(Cc1ccccc1)C2=O (stereo unspecified)	none (no result: GAA inhib, GAA glycogen mod, GLA inh pH 4.5)
CCOc1ccccc1-c1nnc2n1N=C(c1c(OC)cccc1OC)CS2	none (no result: GAA inhib, GAA glycogen mod, GLA inh pH 4.5)
Clc1ccc(-c2nc3ccccn3c2CN2CCOCC2)cc1	GAA inhib inconclusive
CCCCCCC#CC1C=CC(OC(C)=O)C(COC(C)=O)O1 (stereo unspecified)	none (no result: GAA inhib, GAA glycogen mod, GLA inh pH 4.5)
c1cc(-c2cnn3cc(-c4ccc(OCCN5CCCCC5)cc4)cnc23)ccn1	none (no result: GAA inhib, GAA glycogen mod, GLA inh pH 4.5)
CC(=O)c1cccc(NC(=O)c2ccc3c(c2)CCN3S(=O)(=O)c2ccccc2)c1	none (no result: GAA inhib, GLA spleen mod, GAA spleen mod, GLA inh pH 4.5)
CCOc1ccc(Cc2n[nH]c(=S)n2N)cc1	none
O=C(CCSc1ccc(Cl)cc1)N1CCN(c2ccc(O)cc2)CC1	GAA glycogen mod 18µM (no result: GAA inhib)
CCOc1cc2c3c(c1)C1(Nc4ccccc4S1)C(=O)N3C(C)(C)CC2C (stereo unspecified)	GAA glycogen mod 35µM
O=C(c1ccc2ncsc2c1)N1CCN(c2ccccc2Cl)CC1	GLA inh pH 4.5 inconclusive
Cc1cc(C(=O)NNc2ccc(C(C)C)cc2)n(C(C)(C)C)n1	GAA glycogen mod 28µM (no result: GAA inhib)
c1ccc(-c2[nH]ncc2-c2ccnc3ccccc23)nc1	none (no result: GAA inhib, GAA glycogen mod, GLA inh pH 4.5)
c1ccc(Nc2cc(Nc3ccccc3)[nH]n2)cc1	GAA glycogen mod 28µM
Cc1nnsc1C(=O)NNc1ccc(C(C)C)cc1	none
C/C(=C\COc1c2ccoc2cc2oc(=O)ccc12)CCC(O)C(C)(C)O (stereo unspecified)	none (no result: GAA inhib, GAA glycogen mod, GLA inh pH 4.5)
CC(C)N=c1scc(-c2ccco2)n1/N=C/c1ccc(O)c(O)c1	GAA glycogen mod 7.1µM
O=C(NNC(=O)c1sccc1-n1cccc1)Nc1ccccc1	GAA glycogen mod 13µM
CC1=C(C(=O)O)N2C(=O)[C@@H](NC(=O)[C@@H](N)c3ccccc3)[C@@H]2SC1	none (no result: GAA inhib, GAA glycogen mod)
CSCC[C@H](NC(=O)[C@H](Cc1ccccc1)NC(=O)[C@H](Cc1cnc[nH]1)NC(=O)CNC(=O)[C@@H](NC(=O)[C@H](C)NC(=O)[C@H](Cc1c[nH]c2ccccc12)NC(=O)[C@H](CC(C)C)NC(=O)[C@H](CC(N)=O)NC(=O)CN)[C@@H](C)O)C(N)=O	N370S GC inconclusive (no result: GAA inhib, GAA glycogen mod, GLA inh pH 4.5)
COc1cc(/C=N/N2C(=O)CSC2=S)ccc1O	GAA glycogen mod 32µM
CC(=O)N1CCN(S(=O)(=O)c2ccc3c(c2)CC(=O)N3)CC1	GAA glycogen mod 12µM (no result: GAA inhib, GLA spleen mod, N370S GC, GAA spleen mod, GLA inh pH 4.5)
Cc1ccccc1NC(=O)CC1SC(=O)N(c2ccccc2)C1=O (stereo unspecified)	GAA glycogen mod 25µM
CCOc1ccc(NC(=O)Nc2cccs2)cc1	GAA glycogen mod 20µM
COc1cccc(-c2ccc3ncnc(NCc4cccc(F)c4)c3c2)c1	none (no result: GAA inhib, GLA spleen mod, GAA glycogen mod, GAA spleen mod, GLA inh pH 4.5)
CCOc1ccc(N(CC(=O)Nc2ccc(F)cc2F)S(=O)(=O)c2c(C)[nH]c(=O)[nH]c2=O)cc1	none (no result: GAA inhib, GLA spleen mod, N370S GC, GAA spleen mod, GLA inh pH 4.5)
CCS(=O)(=O)N1CCCc2cc(C(=O)Nc3cccc(C(C)=O)c3)ccc21	GAA glycogen mod 35µM (no result: GAA inhib, GLA spleen mod, N370S GC, GAA spleen mod, GLA inh pH 4.5)
O=C(NCC1CCCO1)NC1(C(F)(F)F)Oc2ccccc2O1 (stereo unspecified)	none
CCOc1ccc(N(CC(=O)Nc2ccc(C)cc2)S(=O)(=O)c2c(C)[nH]c(=O)[nH]c2=O)cc1	N370S GC 2.8µM (no result: GAA inhib)
O=C1C2C(c3ccccc3)CC=CC2C(c2ccc3ccccc3c2)N1Cc1ccccc1 (stereo unspecified)	none (no result: GAA inhib, GAA glycogen mod, GLA inh pH 4.5)
CCC[C@H](NC(C)=O)C(=O)N[C@H]1CC(=O)ONCCCC[C@@H](C(N)=O)NC(=O)[C@H](Cc2c[nH]c3ccccc23)NC(=O)[C@H](CCCN=C(N)N)NC(=O)[C@@H](Cc2ccc3ccccc3c2)NC(=O)[C@H](Cc2cnc[nH]2)NC1=O	none (no result: GAA inhib, GAA glycogen mod, GLA inh pH 4.5)
Cc1cccc(NNC(=O)C(=O)NNc2cccc(C)c2)c1	GAA glycogen mod inconclusive (no result: GAA inhib)
O=C(CCc1nnc2n(Cc3ccc(Cl)cc3)c(=O)c3ccccc3n12)N1CCN(c2ccccn2)CC1	none (no result: GAA inhib, GLA spleen mod, GAA glycogen mod, GAA spleen mod, GLA inh pH 4.5)
O=C(c1ccc2ccccc2c1)N1CCN(c2ccc(O)cc2)CC1	GAA glycogen mod 18µM
O=C(CCOc1ccccc1)N1CCN(c2ccc(O)cc2)CC1	GAA glycogen mod 6.3µM (no result: GAA inhib)
O=C(CCc1ccc(O)cc1)NNC(=S)NCCc1ccccc1	GAA glycogen mod inconclusive
O=C(NNC(=S)NCCc1ccccc1)c1ccc(Br)s1	GAA glycogen mod 35µM
Cc1c(C)n(Cc2ccc(Cl)cc2)c2ccc(C(=O)NCCN3CCOCC3)cc12	N370S GC 10µM (no result: GAA inhib, GLA spleen mod, GAA glycogen mod, GAA spleen mod, GLA inh pH 4.5)
O=C1OC(N2C(=O)CC[C@H]2C(=O)Nc2ccc3c(c2)OCO3)c2ccccc21 (stereo partly specified)	GAA glycogen mod 32µM (no result: GAA inhib, GLA spleen mod, GAA spleen mod, GLA inh pH 4.5)
Cc1cccc2c3c(ccc12)C1=C(C(=O)C3=O)[C@@H](C)CO1	none (no result: GAA inhib, GAA glycogen mod, GLA inh pH 4.5)

Bioassay records (PubChem)
